Test results taken from the supplement of paper PMC6607015.
Counter-ions that a name gives are not always drawn.

Tested on: A431
Experiment: LBPA endosome anti-LBPA integrated intensity (sum per cell), Z-score; higher = more LBPA staining
Conditions: compound concentration in added solution (µM; 5 µl added to 20 µl cells): 10; 18 h
Outline: (§1)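 Each value is a Z-score normalised in AcuityXpress from per-cell integrated LBPA or filipin intensity, taken over the whole cell or within LBPA endosomes. Duplicate 384-well imaging plates held 5 µl of 10 µM compound solution, onto which 3,500 HeLa MZ or A431 cells in 20 µl were seeded per well. After 18 h the cells were fixed in 4% PFA, stained with 6C4 anti-LBPA antibody, filipin, propidium iodide and CellTracker green, imaged four times per well at 20× and segmented in MetaXpress.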

SMILES	LBPA endosome anti-LBPA integrated intensity (z-score)
OC(CCN1CCCCC1)(c1ccccc1)C1CCCCC1 (stereo not drawn) [Trihexyphenidyl-D,L Hydrochloride]	1.27
Nc1ccn([C@@H]2CS[C@H](CO)O2)c(=O)n1 [Lamivudine]	-0.481
COc1ccccc1OCC(O)CN1CCN(CC(=O)Nc2c(C)cccc2C)CC1 (stereo not drawn) [Ranolazine]	-0.238

Tested on: HeLa MZ
Experiment: as above
Conditions: compound concentration in added solution (µM; 5 µl added to 20 µl cells): 10; 18 h
Outline: as §1

SMILES	LBPA endosome anti-LBPA integrated intensity (z-score)
CCOc1cc(CC(=O)N[C@@H](CC(C)C)c2ccccc2N2CCCCC2)ccc1C(=O)O [Repaglinide]	-1.05
Cc1cn[nH]c1 [Fomepizole]	-0.603
CNCC[C@@H](Oc1ccccc1C)c1ccccc1 [Tomoxetine hydrochloride]	-0.709
O=C(Nc1cccc2c(=O)cc(-c3nnn[nH]3)oc12)c1ccc(OCCCCc2ccccc2)cc1 [Pranlukast]	-1.1
N#CC(c1ccc(Cl)cc1)c1c(Cl)cc(-n2ncc(=O)[nH]c2=O)cc1Cl (stereo not drawn) [Diclazuril]	0.505
CCCCC1C(=O)N(c2ccccc2)N(c2ccccc2)C1=O [Phenylbutazone]	0.571
CCN1CCCC1CNC(=O)c1cc(S(=O)(=O)CC)c(N)cc1OC (stereo not drawn) [Amisulpride]	-0.244
CNC(C)CCC=C(C)C (stereo not drawn) [Isometheptene mucate]	-0.292
CC(=O)Oc1cc(C(C)C)c(OCCN(C)C)cc1C [Moxisylyte hydrochoride]	-0.0871
CN1CCC[C@@H]1CCO[C@](C)(c1ccccc1)c1ccc(Cl)cc1 [Clemastine fumarate]	0.882
Cc1nc2ccccn2c(=O)c1CCN1CCC(C(=O)c2ccc(F)cc2)CC1 [Pirenperone]	2.56
NS(=O)(=O)c1cc(C2(O)NC(=O)c3ccccc32)ccc1Cl (stereo not drawn) [Chlorthalidone]	-0.349
CC(=O)NS(=O)(=O)c1ccc(N)cc1 [Sulfacetamide sodic hydrate]	-0.433
NS(=O)(=O)c1cc(C(=O)O)c(NCc2ccco2)cc1Cl [Furosemide]	-0.705
NNc1nncc2ccccc12 [Hydralazine hydrochloride]	-1.11
CNC[C@H](O)[C@@H](O)[C@H](O)[C@H](O)CO [Meglumine]	-1.5
CCCc1cc(C(N)=S)ccn1 [Prothionamide]	0.224
CC(=O)Nc1ccc(OCC(O)CNC(C)C)cc1 (stereo not drawn) [Practolol]	-0.861
NCCc1ccc(O)c(O)c1 [Dopamine hydrochloride]	0.0633
C#C[C@]1(O)CC[C@H]2[C@@H]3CCC4=Cc5oncc5C[C@]4(C)[C@H]3CC[C@@]21C [Danazol]	-0.444

SMILES	LBPA endosome anti-LBPA integrated intensity (z-score)
CC(=O)O[C@H]1C[C@@H]2CC[C@@H]3[C@H](CC[C@@]4(C)[C@H]3C[C@H]([N+]3(C)CCCCC3)[C@@H]4OC(C)=O)[C@@]2(C)C[C@@H]1N1CCCCC1 [Vecuronium bromide]	0.00655
CCOc1nc2cccc(C(=O)O)c2n1Cc1ccc(-c2ccccc2-c2nnn[nH]2)cc1 [Candesartan]	0.346
O=C(CCNNC(=O)c1ccncc1)NCc1ccccc1 [Nialamide]	0.29
NC(Cc1cc(I)c(Oc2cc(I)c(O)c(I)c2)c(I)c1)C(=O)O (stereo not drawn) [Thyroxine (L)]	-1.35
Nc1ccc(/N=N/c2ccccc2)c(N)n1 [Phenazopyridine hydrochloride]	0.466
CC(=O)CC(c1ccccc1)c1c(O)c2ccccc2oc1=O (stereo not drawn) [Warfarin]	0.393
O=C1CCc2cc(OCCCCc3nnnn3C3CCCCC3)ccc2N1 [Cilostazol]	-0.0616
NC(=O)N1c2ccccc2CC(=O)c2ccccc21 [Oxcarbazepine]	-1.06
Cc1c(Nc2ncccc2C(=O)O)cccc1C(F)(F)F [Flunixin meglumine]	-0.897
CCn1cc(C(=O)O)c(=O)c2cnc(N3CCCC3)nc21 [Piromidic acid]	-0.684
CNC1(C)C2CCC(C2)C1(C)C (stereo not drawn) [Mecamylamine hydrochloride]	-1.35
CN(Cc1ccc(C(C)(C)C)cc1)Cc1cccc2ccccc12 [Butenafine Hydrochloride]	-1.43
CC[N+](C)(CC)CCC[n+]1c(-c2ccccc2)c2cc(N)ccc2c2ccc(N)cc21 [Propidium iodide]	-1.77
CC#C[C@]1(O)CC[C@H]2[C@@H]3CCC4=CC(=O)CCC4=C3[C@@H](c3ccc(N(C)C)cc3)C[C@@]21C [Mifepristone]	0.259
C[C@]12CCC(=O)C=C1CC[C@@H]1[C@@H]2[C@@H](O)C[C@@]2(C)[C@H]1CC[C@]2(O)C(=O)CO [Hydrocortisone base]	-0.249
CC[N+](CC)(CC)CCOc1cccc(OCC[N+](CC)(CC)CC)c1OCC[N+](CC)(CC)CC [Gallamine triethiodide]	-0.807
O=C(NC(Cc1cc(=O)[nH]c2ccccc12)C(=O)O)c1ccc(Cl)cc1 (stereo not drawn) [Rebamipide]	-0.707
OC(CCN1CCCCC1)(c1ccccc1)C1CCCCC1 (stereo not drawn) [Trihexyphenidyl-D,L Hydrochloride]	1.51
Nc1ccn([C@@H]2CS[C@H](CO)O2)c(=O)n1 [Lamivudine]	-0.745
COc1ccccc1OCC(O)CN1CCN(CC(=O)Nc2c(C)cccc2C)CC1 (stereo not drawn) [Ranolazine]	1.53
